This is a sample that favours compounds with a hit; in the whole collection about 6.3% have one here.
Mdm2-MdmX inh: inhibitors of human Mdm2/MdmX interaction | AID 485346 | 3% of 330,000 active | SaOS-2 split-luciferase Mdm2/MdmX complementation, luminescence | inhibition, % at 8 µM;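 active = inhibition of at least 50% at 8 µM in the primary screen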
MPTP block: permeability transition pore inhibition | isolated mouse mitochondria, Ca2+ swelling absorbance, 30 min | inhibition, % at 10 µM | 1.4% of 360,000 active | AID 602449;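 active = inhibition of 50% or more, scaled per plate between neutral and stimulator controls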
tim10-1 inh: inhibits growth of tim10-1 mutant yeast. S. cerevisiae tim10-1 ts strain growth, BacTiter-Glo, 24 h. inhibition, % at 20 µM. 2.2% of 330,000 active. AID 463190;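 active = inhibition of at least 40%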;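 also: mutant grown at 25 °C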
tim23-1 inh: growth inhibitors of tim23-1 mutant yeast; AID 463212; 1.3% of 330,000 active; inhibition, % at 20 µM; S. cerevisiae tim23-1 growth, BacTiter-Glo luminescence, 24 h;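 active = growth inhibition of the mutant yeast at or above 50%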;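 also: temperature-sensitive mutant grown at 25 °C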
TIM10 inh: inhibits growth of TIM10 yeast strain | 1.4% of 330,000 active | AID 463195 | inhibition, % at 10 µM | S. cerevisiae TIM10 strain growth, BacTiter-Glo luminescence, 24 h;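 active = inhibition of 40% or more at the single tested concentration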;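 also: wild-type TIM10 isogenic control strain grown at permissive 25 °C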
Mdm2-MdmX conf: confirmation of human Mdm2/MdmX interaction inhibitors. shares compounds with Mdm2-MdmX inh. Mdm2-MdmX binding, luminescent assay. inhibition, % at 8 µM. 55% of 10,000 active; in the data active = inhibition above about 40%
Full FLuc ctr: inhibits full-length luciferase, flagging false Mdm2/MdmX hits | shares compounds with Mdm2-MdmX inh | SaOS-2 full-length luciferase counterscreen, luminescence | inhibition, % at 8 µM | 77% of 6,200 active | AID 504607;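 active = mean inhibition at 8 µM reaching about 37%, which flags the compound as non-specific, limit read from the data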;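 also: p53-null SaOS-2 cells with luciferase driven by a doxycycline-inducible promoter; compound on cells about two nights before reading with doxycycline added after day one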
Hits are given with their value.

Screening O=C1c2ccccc2NC(c2ccc(Cl)cc2Cl)N1Cc1ccccc1 (centres undefined) returned Mdm2-MdmX inh inactive, MPTP block inactive, tim10-1 inh inactive, tim23-1 inh inactive and TIM10 inh inactive.
For Cc1cccc(C2=NN(c3ccccc3)[C@@H](C(=O)N3CCOC3=O)[C@@H]2C)c1 the results were Mdm2-MdmX inh inactive, MPTP block inactive, tim10-1 inh inactive, tim23-1 inh inactive and TIM10 inh inactive.
`COc1cc(CNC(=O)Nc2nnc([C@H]3C[C@H](O)[C@@H](CO)O3)s2)cc(OC)c1OC` gave MPTP block inactive.
For COc1ccc([C@H]2C[C@H](n3cc(COC(=O)c4ccccc4)nn3)[C@@H](O)CN2C(=O)c2cccs2)cc1 the results were MPTP block inactive.
`Cc1cc(NC(=O)c2cncc(Br)c2)ccc1NC(=O)c1cc2ccccc2o1` gave Mdm2-MdmX inh 74.5, MPTP block inactive, tim10-1 inh inactive, tim23-1 inh inactive, TIM10 inh inactive, Mdm2-MdmX conf 50.7 and Full FLuc ctr inactive.
`Cc1ccc2c(c1)c1c(n2CC(O)CNC2CCCC2)CCCC1` (centres undefined) gave Mdm2-MdmX inh 57, MPTP block inactive, tim10-1 inh inactive, tim23-1 inh inactive, TIM10 inh inactive, Mdm2-MdmX conf inactive and Full FLuc ctr 77.
Cc1cc(NC(=O)Cn2cnc3c(nnn3-c3cccc(F)c3)c2=O)no1 was read as Mdm2-MdmX inh inactive, MPTP block inactive, tim10-1 inh inactive, tim23-1 inh inactive and TIM10 inh inactive.
COC(=O)c1cnc(Oc2ccc(NC(=O)NC(=O)c3c(OC)cccc3OC)cc2)cc1C(F)(F)F was read as Mdm2-MdmX inh 76, MPTP block inactive, tim10-1 inh inactive, tim23-1 inh inactive, TIM10 inh inactive, Mdm2-MdmX conf 58 and Full FLuc ctr 80.
COc1cc(NC(=O)c2c(F)c(F)c(F)c(F)c2F)c(OC)cc1Cl was read as Mdm2-MdmX inh 78, MPTP block inactive, tim10-1 inh inactive, tim23-1 inh inactive, TIM10 inh inactive, Mdm2-MdmX conf 47 and Full FLuc ctr 53.
`O=C(c1ccc2c(c1)N(Cc1cccc(Cl)c1)C(=O)c1ccccc1S2(=O)=O)N1CCN(c2ccccn2)CC1` gave Mdm2-MdmX inh 65, MPTP block inactive, tim10-1 inh inactive, tim23-1 inh inactive, TIM10 inh inactive and Mdm2-MdmX conf inactive.
Screening CCC(=O)NC(c1ccc(C)cc1)c1cc([N+](=O)[O-])c2cccnc2c1O (centres undefined) returned MPTP block inactive.
Screening COc1ccc(NC(=O)CN(C)C(=O)c2sc3ccccc3c2Cl)cc1 returned Mdm2-MdmX inh inactive, MPTP block inactive, tim10-1 inh inactive, tim23-1 inh inactive and TIM10 inh inactive.
For COCCNC(=O)C1C(=O)Nc2ccccc2C(=O)N1Cc1ccccc1 (centres undefined) the results were MPTP block inactive.
Screening CC(C)(C)OC(=O)N1Cc2ccccc2C[C@H]1C(=O)NCC(=O)Nc1ccc2c(c1)OCCO2 returned Mdm2-MdmX inh 64, MPTP block inactive, tim10-1 inh inactive, tim23-1 inh inactive, TIM10 inh inactive, Mdm2-MdmX conf 66 and Full FLuc ctr 67.
`CC(O)(c1cccc(F)c1)c1nc(-c2ccc3ccccc3c2)cs1` (centres undefined) gave MPTP block inactive.
Screening CNC(=O)C1Cc2c(-c3ccc4c(c3)OCO4)ccnc2O1 (centres undefined) returned MPTP block inactive.
O=C1CN(c2nc(-c3ccccc3)c3cc(Cl)ccc3n2)c2ccccc2N1 was read as Mdm2-MdmX inh 68, MPTP block inactive, tim10-1 inh inactive, tim23-1 inh inactive, TIM10 inh inactive and Mdm2-MdmX conf inactive.
Screening COc1ccc(C(C)(O)c2nc(-c3ccc4ccccc4c3)cs2)cc1 (centres undefined) returned MPTP block inactive.
CC(=O)OC(C)(C)/C=C/C(=O)[C@](C)(O)C1[C@H](O)C[C@@]2(C)C3CC=C4C(C=C(O[C@@H]5O[C@H](CO)[C@@H](O)[C@H](O)[C@H]5O)C(=O)C4(C)C)[C@]3(C)C(=O)C[C@]12C (some centres undefined) was read as Mdm2-MdmX inh 96, MPTP block inactive, tim10-1 inh inactive, tim23-1 inh inactive, TIM10 inh inactive and Mdm2-MdmX conf inactive.
C=CCn1c(=O)/c(=C/c2ccc(O)cc2)s/c1=C(/C#N)c1nnc2n1CCCCC2 was read as Mdm2-MdmX inh inactive, MPTP block inactive, tim10-1 inh inactive, tim23-1 inh inactive and TIM10 inh inactive.
O=C(O)c1sc2cc(C(F)(F)F)cnc2c1-c1ccccc1 was read as Mdm2-MdmX inh inactive, MPTP block inactive, tim10-1 inh inactive, tim23-1 inh inactive and TIM10 inh inactive.
For CN(c1ccc(OCC(=O)Nc2ccccc2C(=O)O)cc1)S(=O)(=O)c1ccc(Cl)cc1 the results were Mdm2-MdmX inh 90, MPTP block inactive, tim10-1 inh inactive, tim23-1 inh inactive, TIM10 inh inactive, Mdm2-MdmX conf 40 and Full FLuc ctr 39.
For COc1cc(OC)c(C(=O)Nc2cc(S(=O)(=O)N3CCOCC3)ccc2N2CCOCC2)cc1OC the results were MPTP block inactive.
Screening CCOC(=O)C1CCCN(C(=O)c2ccc(C(F)(F)F)nc2C)CC1 (centres undefined) returned MPTP block inactive.
For CCOC(=O)c1ccc(Nc2cc(C)nc(-c3ccccc3)n2)cc1 the results were Mdm2-MdmX inh 56, MPTP block inactive, tim10-1 inh inactive, tim23-1 inh inactive, TIM10 inh inactive, Mdm2-MdmX conf 66 and Full FLuc ctr 57.
CCOc1cccc2sc(N(CCN(C)C)C(=O)c3cc4ccccc4cc3OC)nc12 was read as Mdm2-MdmX inh 68.8, MPTP block inactive, tim10-1 inh inactive, tim23-1 inh inactive, TIM10 inh inactive and Mdm2-MdmX conf inactive.
`COc1ccc(Nc2oc(COc3ccc(C)cc3)nc2C#N)cc1` gave Mdm2-MdmX inh 59, MPTP block inactive, tim10-1 inh inactive, tim23-1 inh inactive, TIM10 inh inactive, Mdm2-MdmX conf 74 and Full FLuc ctr 61.
`c1cc2[nH]snc2c2nc(C3CC3)nc12` gave Mdm2-MdmX inh 72, MPTP block inactive, tim10-1 inh inactive, tim23-1 inh inactive, TIM10 inh inactive, Mdm2-MdmX conf 73 and Full FLuc ctr inactive.
Screening CCN(CC)CCNc1nc(-n2nc(C)cc2C)nc2sc3c(c12)CC(C)(C)OC3 returned Mdm2-MdmX inh 61, MPTP block inactive, tim10-1 inh inactive, tim23-1 inh inactive, TIM10 inh inactive and Mdm2-MdmX conf inactive.
Screening NC(=O)CC(NC(=O)Cc1cccc2ccccc12)c1ccc(NC2CCN(Cc3ccccc3)CC2)c([N+](=O)[O-])c1 (centres undefined) returned Mdm2-MdmX inh 55, MPTP block inactive, tim10-1 inh inactive, tim23-1 inh inactive, TIM10 inh inactive and Mdm2-MdmX conf inactive.
Screening CC(=O)N1C(=O)C2(NCC(C)N2)c2ccccc21 (centres undefined) returned MPTP block inactive.

Screens deposited in PubChem BioAssay by Sanford-Burnham Center for Chemical Genomics.
